Reference: PubChem BioAssay (NCI)
About 83,000 compounds went through this panel and 20% of them were active in at least one assay; those are over-represented in the sample as a whole.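 Cells were grown in 96-well plates and exposed to the test compound at a single concentration for 48 hours; results are reported as percent growth, with values below 10 considered active.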 Unmarked numbers belong to inactive results. Active and inactive are the calls of the source.

Tested on: CCRF-CEM leukemia
Experiment: NCI-60 one-dose screen, 48 h (100 = growth as untreated, 0 = no growth, -100 = all killed)
Conditions: 10 µM unless noted

SMILES	growth
CCN=C1C=CC(=C(c2ccc(N(CC)CC)cc2)c2ccc(N(CC)CC)cc2)c2ccccc21	1.05% (active)
CC(=O)CC(=O)SC1=NCCS1	87.2%
CSc1cccc([N+](=O)[O-])c1	90.3%
C=C(C)[C@@H]1CC[C@]2(C(=O)NCCCN)CC[C@]3(C)[C@H](CC[C@@H]4[C@@]5(C)CC[C@H](O)C(C)(C)[C@@H]5CC[C@]43C)[C@@H]12	1.39% [100 µM] (active)
COc1ccc(/C=C/C=C\C(=O)c2ccc(-n3ccnc3)cc2)cc1	80.2%
Cc1ccccc1-n1nnc(C(=O)Nc2nc3ccc(F)cc3s2)c1C	66.5%
O=C(N/N=C/c1ccc([N+](=O)[O-])cc1)c1ccc(Br)o1	99.5%
O=S(=O)(/N=c1/n(-c2ccccc2)nc2n1CCN2C1=NCCN1)c1ccc(-c2ccccc2)cc1	94.7%
CCOC(=O)CCC[P+](c1ccccc1)(c1ccccc1)c1ccccc1	72.6%
COc1cccc(-c2[nH]c(=S)ncc2C(=O)c2ccccc2)c1	93.7%

Tested on: MOLT-4 leukemia
Experiment: as above
Conditions: 10 µM unless noted

SMILES	growth
CNc1cc(C(=O)O)nc(NC)n1	101%
Brc1ccc2c(c1)CN(C1CCCCC1)CO2	99.7%
CCN=C1C=CC(=C(c2ccc(N(CC)CC)cc2)c2ccc(N(CC)CC)cc2)c2ccccc21	-25.7% (active)
O=C(CSc1nc2ccc([N+](=O)[O-])cc2[nH]1)Nc1ccc(F)c(Cl)c1	5.63% (active)
COc1ccc(-c2ccc(NNC(=O)c3ccc(F)cc3)nn2)cc1OC	60.2%
CCOC(CNC(=O)c1cccc([N+](=O)[O-])c1)OCC	100%
CN(C)C(=S)Sc1ccc([N+](=O)[O-])cc1[N+](=O)[O-]	0.177% (active)
CCN(CC)CC(C)Nc1ccc(C)c2sc3ccccc3c(=O)c12 (stereo not drawn)	24.6%
CN(C)Cc1ccc[nH]1	107%
CNC(=O)c1cc(Oc2cccc3nc(NC(=O)Nc4cc(C(F)(F)F)cc(C(F)(F)F)c4)ccc23)ccn1	89.5%
CC1=CC[C@@H]2C(C)(C)[C@@H](O)CC[C@@]2(C)[C@@H]1COc1ccc2ccc(=O)oc2c1	37.3%
CC(=O)CC(=O)SC1=NCCS1	98.8%
CSc1cccc([N+](=O)[O-])c1	107%
O=C1/C(=C\c2cccn2Cc2ccccc2)c2ccccc2N1c1c(Cl)cccc1Cl	86.6%
COc1ncnc2c(-c3ccccc3)cn(COCc3ccccc3)c12	7.9% (active)
C=C(C)[C@@H]1CC[C@]2(C(=O)NCCCN)CC[C@]3(C)[C@H](CC[C@@H]4[C@@]5(C)CC[C@H](O)C(C)(C)[C@@H]5CC[C@]43C)[C@@H]12	2.76% [100 µM] (active)
COc1ccc(/C=C/C=C\C(=O)c2ccc(-n3ccnc3)cc2)cc1	75%
Cc1ccccc1-n1nnc(C(=O)Nc2nc3ccc(F)cc3s2)c1C	43.7%
O=C(N/N=C/c1ccc([N+](=O)[O-])cc1)c1ccc(Br)o1	123%

SMILES	growth
Cc1nc(-c2ccccc2)sc1CC#N	93.5%
O=S(=O)(/N=c1/n(-c2ccccc2)nc2n1CCN2C1=NCCN1)c1ccc(-c2ccccc2)cc1	95.1%
Nc1ccc2c(c1)Cc1cc(NC(=O)C(F)(F)F)ccc1-2	109%
O=C(Nc1ccc(C(=O)/C=C/c2ccc(N3CCOCC3)cc2)cc1)Nc1ccc([N+](=O)[O-])cc1	66.2%
C=CCc1nc2ccccc2s1	89.1%
O=C(Nc1cc(F)cc2cccnc12)c1cnc(N2CCNCC2)cn1	24.5%
C[n+]1c2ccccc2nc2c(N)cc(N)cc21	34.8%
CCOC(=O)CCC[P+](c1ccccc1)(c1ccccc1)c1ccccc1	72%
COc1ccc2nc3ccccc3c(NCCNCCO)c2c1	10.1%
c1nc(N2CCOCC2)c2[nH]ccc2n1	94%
Oc1c(CNCCNCc2cc(Cl)cc(Cc3ccccc3)c2O)cc(Cl)cc1Cc1ccccc1	18.2%
COc1cc(Cl)cc(-c2nn(C(=O)NS(=O)(=O)c3ccccc3)cc2-c2ccncc2)c1	82.8%
COc1cccc(-c2[nH]c(=S)ncc2C(=O)c2ccccc2)c1	76.8%
CC(C)(C)c1cc(C(=O)Nc2ccccc2C(=O)NCCN)cc(C(C)(C)C)c1	20.6%
N=C(N)c1ccc(-c2ccc(-c3ccc(-c4cccs4)s3)s2)cc1F	91%
Cc1c(Cn2cc(COc3ccc(Br)cc3)nn2)c(C)c(Cn2cc(COc3ccc(Br)cc3)nn2)c(C)c1Cn1cc(COc2ccc(Br)cc2)nn1	103%
CCc1ccc(-c2ccc(COc3ccc(CC4SC(=O)NC4=O)cc3)cc2)cc1 (stereo not drawn)	58.5%
Cc1ccc(N)c(O)c1	106%
CCCCN(CCCC)CC(O)c1ccc(OCc2ccccc2)c2ccccc12 (stereo not drawn)	15.8%
